RN4220 kill: S. aureus RN4220 growth inhibition; AID 1259311; OD600, 16 h; inhibition, % (no concentration beside the values); 330,000 compounds, 0.33% hits; in the data active = inhibition above about 85%
CCHF vOTU inh: blocks the CCHF virus ovarian tumor domain protease | CCHFV vOTU protease, Pep-AMC fluorescence | inhibition, % at 11.5 µM | 370,000 compounds, 0.55% hits | AID 651958; in the data active = inhibition above about 30%
PriA SSB inh: blocks PriA binding to SSB C-terminal tail; AlphaScreen SSBct-PriA binding, biotinylated peptide; inhibition, % at 33 µM; 430,000 compounds, 0.6% hits; in the data active = inhibition mostly above about 37%, no sharp cut-off; inactive = mostly below about 20%
DUSP3 inh: DUSP3 (human) phosphatase inhibition; 290,000 compounds, 0.52% hits; AID 1654; recombinant VHR phosphatase, pNPP absorbance; inhibition, % at 13.3 µM; P51452; in the data active = inhibition above about 50%
Target sequence (P51452 whole entry, looked up): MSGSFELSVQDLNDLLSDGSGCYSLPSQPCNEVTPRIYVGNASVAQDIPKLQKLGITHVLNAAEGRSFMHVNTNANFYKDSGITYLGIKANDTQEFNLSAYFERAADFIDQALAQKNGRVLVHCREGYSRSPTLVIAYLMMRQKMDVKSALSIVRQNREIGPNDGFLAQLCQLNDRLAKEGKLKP
Sa ugtP lethal: kills S. aureus RN4220 lacking UgtP; S. aureus RN4220 ugtP deletion, OD600 growth, 16 h; AID 1259309; growth inhibition, % (concentration not given with the values); 330,000 compounds, 0.54% hits; in the data active = growth inhibition above about 68%
Hits are given with their value; 0 = inactive; - = not tested or not shown; ! = repeats disagree. The list is not random: actives were taken first. Their share in the collection is about 1.5%.

SMILES	RN4220 kill	CCHF vOTU inh	PriA SSB inh	DUSP3 inh	Sa ugtP lethal
O=[N+]([O-])c1ccc(C2CCCC/C2=N/OCc2ccccc2F)c([N+](=O)[O-])c1 (stereo not given)	-	0	-	0	-
Cc1ccc(NC(=O)C2Oc3ccccc3OC2C)cc1C (stereo not given)	-	-	0	-	-
Nc1nn(S(=O)(=O)c2cccc3nsnc23)cc1-c1ccc(Br)cc1	0	0	42	0	0
Cn1nc(C(=O)Nc2nc(-c3ccccn3)cs2)c2ccccc2c1=O	0	0	43	-	0
COC(=O)C1=CC(C(=O)c2cccs2)=NN(c2ccc(OC)cc2)C1C(=O)OC (stereo not given)	0	0	39	0	0
Cc1cc(C)cc(N(C(=O)c2csnn2)C(C(=O)NC2CCCC2)c2cccnc2)c1 (stereo not given)	0	0	0	0	0
CC(C)(C)c1cc(NCCCn2ccnc2)n2ncc(-c3ccc(Cl)cc3)c2n1	0	0	0	52.7	0
COc1ccc(NC(=O)c2cc(-c3ccco3)on2)cc1OC	0	0	0	53	0
CCc1ccccc1NC(=O)C1CCCN1S(=O)(=O)c1ccc2c(c1)n(C)c(=O)c(=O)n2C (stereo not given)	0	0	0	0	0
CCCCCn1c(=O)c(C(=O)Nc2nc3ccccc3[nH]2)c(O)c2ccccc21	0	0	0	0	101
Cc1cc(C)cc(N=c2c([N+](=O)[O-])nn(-c3cccc(Cl)c3)n2O)c1	88	0	0	0	0
CN(C)S(=O)(=O)c1ccc(N2CCCC2)c(C(=O)NNC(=O)c2ccccc2)c1	95	0	0	-	0
CCn1c(COc2cccc(C)c2)nnc1SCC(=O)Nc1cccc(C(=O)O)c1	0	0	0	0	0
COc1ccc(NC(=O)Nc2ccc3c(c2)C(=O)N([C@H](C)CO)C[C@H](C)[C@@H](CN(C)Cc2ccc(Cl)c(Cl)c2)OCCCC[C@@H](C)O3)cc1	-	0	-	-	-
Cc1csc(C(=O)NCc2nn(CCN3CCCC3)c(=O)c3ccccc23)c1	-	-	45.0	-	-
COc1ccc(OC)c(N(CC(=O)NCCSc2ccccc2)S(C)(=O)=O)c1	0	0	0	50	0
Cc1ccc(NC(=O)CC2NCCNC2=O)c(C)c1 (stereo not given)	-	-	0	-	-
Nc1nc(-c2ccccn2)nc2ccccc12	-	-	140	-	-
CS(=O)(=O)c1ccc(CC(=O)Nc2nnc(Cc3ccc4c(c3)OCCO4)o2)cc1	-	-	47.0	-	-
COC(=O)/C=C1\SC(=N/N=C/c2ccc(Cl)cc2)NC1=O	-	-	0	-	-
O=C(NCc1ccc(C(=O)c2ccco2)s1)c1csc(-c2ccccc2)n1	-	-	0	-	-
Fc1ccc(NC(=S)Nc2ccc(F)c(Cl)c2)cc1Cl	108	-	0	0	97
Cc1cc(C)cc(N(C(=O)c2csnn2)C(C(=O)NC2CCCCC2)c2cccnc2)c1 (stereo not given)	0	0	0	53	0
Brc1ccc2ccc3cccnc3c2n1	-	-	0	-	-
Cc1cc(C)n(CC(O)COc2ccccc2[N+](=O)[O-])n1 (stereo not given)	0	0	0	56	0
SMILES	RN4220 kill	CCHF vOTU inh	PriA SSB inh	DUSP3 inh	Sa ugtP lethal
O=C(c1cc(-n2cccn2)ccn1)N1CCCc2ccccc21	-	-	0	-	-
NS(=O)(=O)c1ccc(CCNC(=O)c2csc3nc(-c4ccc(F)cc4)cn23)cc1	-	-	0	-	-
Clc1ccccc1CNc1ncnc2c1cnn2-c1ccccc1	-	-	0	-	-
Fc1ccccc1-c1nc(-c2ccccc2)no1	0	0	0	0	0
S=C(NCc1ccccc1)N/N=C/c1ccccn1	-	-	0	-	-
CC[C@H](C)NC(=O)C1CCN(S(=O)(=O)CC)CC1	-	-	0	-	-
O=C(NCCc1ccccc1)NCCc1ccoc1	-	-	0	-	-
O=C(CSc1ccc(-c2ccccn2)nn1)Nc1cccc(F)c1	0	0	55	0	0
C=CCn1c(=O)c(C(=O)Nc2cccnc2)c(O)c2ccccc21	99	0	0	0	0
CC(OC(=O)c1cc(=O)c2ccccc2o1)C(=O)Nc1ccc(N(C)C)cc1 (stereo not given)	0	0	0	-	0
O=C(COC(=O)c1ccc2c(c1Cl)C(=O)c1ccccc1C2=O)NC1CC1	87.2	0	0	0	0
Cc1sc2ncn(CC(=O)NCCCN3CCC(C)CC3)c(=O)c2c1S(=O)(=O)N1CCC(C)CC1	0	0	0	59.6	0
CC(C)C(C(=O)O)N1C(=O)/C(=C/C=C/c2ccco2)SC1=S (stereo not given)	0	-	0	52	0
Cc1sc2nc(CSc3nnc(Cc4cccs4)n3C3CCCCC3)[nH]c(=O)c2c1C	0	0	0	0	0
O=S(=O)(CCC(F)(F)F)N[C@H](c1cccnc1)C1CCOCC1	-	-	0	-	-
O=C(Nc1ccc(F)cc1)Nc1cc(OCC(F)(F)F)cc(OCC(F)(F)F)c1	92	0	0	0	100
O=c1cc(-c2ccccc2Cl)oc2ccc([N+](=O)[O-])c(O)c12	99	0	0	0	100
CCn1c(=O)c(C(=O)Nc2nc3ccccc3[nH]2)c(O)c2ccccc21	100	0	0	0	100
NC1=NCC(Cc2ccc(O)cc2)N1CCC12CC3CC(CC(C3)C1)C2 (stereo not given)	101!	-	-	-	101!
O=C(NCCCn1ccnc1)c1ccc(Br)cc1	0	0	0	0	0
NCC(=O)Nn1cnnc1CN	-	-	98.0	-	-
C/C(=N\Nc1cccc([N+](=O)[O-])c1)c1ccccc1O	-	0	-	0	-
CCOC(=O)c1c(NC(=O)c2ccc(F)c(F)c2)sc2ccccc12	-	-	0	-	-
Cn1cccc1-c1noc(CNC(=O)C2(c3ccccc3)CC2)n1	-	-	0	-	-
COc1cccc(C2=NN(C(=O)c3cccs3)C(O)(C(F)(F)F)C2)c1 (stereo not given)	91	0	0	0	0
SMILES	RN4220 kill	CCHF vOTU inh	PriA SSB inh	DUSP3 inh	Sa ugtP lethal
Cc1c(C)c2c(C)nn(-c3ccccc3)c2[nH]c1=O	0	0	0	0	0
Cc1ccccc1NC(=O)CNc1ccc(Cl)c(C(F)(F)F)c1	0	0	0	58	0
Cc1ccc(-n2c(/C=C/c3ccc4c(c3)OCO4)nc3ccccc3c2=O)cc1	-	0	-	0	-
O=C1C(Nc2ccc(O)cc2)=C/C(=N/S(=O)(=O)c2cccs2)c2ccccc21	-	108	-	0	-
CCCn1nc(C(=O)Nc2nc(-c3ccccn3)cs2)c2ccccc2c1=O	0	0	0	-	0
CCCN(CC(=O)Nc1cccc(S(N)(=O)=O)c1)CC(=O)Nc1ccc(F)c(F)c1F	0	0	0	0	0
N#CC(=NNc1cccc([N+](=O)[O-])c1)C(=O)c1ccc(Br)cc1	94.4	-	0	-	88.8
CCN(CC)c1nc(N)c2c(N)nc3c(c2c1C#N)CC(c1ccccc1)O3 (stereo not given)	0	0	0	0	0
O=C(Nc1ccc2c(c1)CCCN2C(=O)c1cccs1)NC1CCCCC1	-	-	0	-	-
CC(=NNC(=O)c1nnn(-c2nonc2N)c1COc1ccccc1)c1ccccc1	0	-	0	-	0
Cc1ccccc1-n1nc2c(c1NC(=O)[C@H]1CC(=O)N(c3ccccc3)C1)CS(=O)(=O)C2	-	-	0	-	-
Cc1cc(NC(=O)c2nnn(Cc3ccccc3)c2-n2cccc2)no1	-	-	0	-	-
CCOc1ccc(C(=O)NCCN2CCN(c3ccccc3)CC2)cc1OCC	-	-	0	-	-
Cc1ccc(C)c(N2CCN(C(=O)c3ccc(CS(=O)Cc4ccc(Cl)cc4)o3)CC2)c1 (stereo not given)	0	0	0	0	0

Screens: PubChem BioAssay, several laboratories
